Data on 25 molecules can be found in PubChem BioAssay (NCATS).

The target in assay [1] is Guanine nucleotide-binding protein G(i) subunit alpha-1 (Homo sapiens) (UniProt P63096). Description: qHTS Assay for Inhibitors of RGS12 GoLoco Motif Activity (Green Fluorophore) (AID 879). Also: potency is read from the fitted curve at half-maximal effect. In a few lines: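 Fluorescence polarization assay: 50 nM Gαi1 with 10 nM FITC-labeled RGS12 GoLoco peptide in 10 mM Tris pH 7.5, 150 mM NaCl, 0.1 mM GDP, 0.05% NP40, 10 min at room temperature with compound.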
Sequence of Guanine nucleotide-binding protein G(i) subunit alpha-1 (Homo sapiens) (P63096 whole entry, looked up): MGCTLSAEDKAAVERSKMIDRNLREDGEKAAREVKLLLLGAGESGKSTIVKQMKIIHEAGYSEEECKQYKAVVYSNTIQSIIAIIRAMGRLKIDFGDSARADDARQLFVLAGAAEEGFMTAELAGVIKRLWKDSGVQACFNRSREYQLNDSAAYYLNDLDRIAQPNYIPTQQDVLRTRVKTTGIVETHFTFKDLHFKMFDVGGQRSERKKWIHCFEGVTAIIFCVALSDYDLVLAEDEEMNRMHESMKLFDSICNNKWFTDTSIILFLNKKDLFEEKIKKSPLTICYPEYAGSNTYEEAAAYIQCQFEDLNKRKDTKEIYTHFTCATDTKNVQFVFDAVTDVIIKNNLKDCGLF

The target of assay [2] is Cytochrome P450 3A4 (Homo sapiens) (UniProt P08684). Nature of the assay: qHTS Assay for Inhibitors and Substrates of Cytochrome P450 3A4 (AID 884). Also: nearly all actives have a fitted effect of over 50% in size. Also: potency is read from the fitted curve at half-maximal effect. In a few lines: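 20 nM human CYP3A4 with 25 uM Luciferin-PPXE (at KM) in 200 mM KPO4, preincubated 10 min with compound; NADPH regeneration started a 60 min RT reaction. Luciferin detected by luminescence, normalized to 57 uM ketoconazole as full inhibition.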
Sequence of Cytochrome P450 3A4 (Homo sapiens) (P08684 whole entry, looked up): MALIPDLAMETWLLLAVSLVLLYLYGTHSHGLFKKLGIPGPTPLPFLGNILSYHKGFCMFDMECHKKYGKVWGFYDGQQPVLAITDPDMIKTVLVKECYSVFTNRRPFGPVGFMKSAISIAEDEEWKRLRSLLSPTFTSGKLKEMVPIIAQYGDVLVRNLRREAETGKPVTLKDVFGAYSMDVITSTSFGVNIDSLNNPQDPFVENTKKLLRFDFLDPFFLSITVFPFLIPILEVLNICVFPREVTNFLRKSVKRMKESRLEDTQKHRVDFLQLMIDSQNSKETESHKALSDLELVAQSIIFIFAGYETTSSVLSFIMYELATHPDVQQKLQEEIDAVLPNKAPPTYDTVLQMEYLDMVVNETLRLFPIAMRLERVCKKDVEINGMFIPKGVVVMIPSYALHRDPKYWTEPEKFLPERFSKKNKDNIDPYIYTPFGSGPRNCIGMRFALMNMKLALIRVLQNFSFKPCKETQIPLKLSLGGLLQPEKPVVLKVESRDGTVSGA

For assay [3] the target is unchanged. Nature of the assay: qHTS Assay for Activators of Cytochrome P450 3A4 (AID 885). Also: nearly all actives have a fitted effect of over 65% in size. In outline: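 Signal was normalized against complete inhibition by 57 uM ketoconazole. The reaction used 20nM CYP3A4 with 25uM Luciferin-PPXE, 10-min compound preincubation and a 60-min NADPH-supported step at RT.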
For assay [4], the target named is Cytochrome P450 2C19 (Homo sapiens) (UniProt P33261). Description: qHTS Assay for Inhibitors and Substrates of Cytochrome P450 2C19 (AID 899). Also: nearly all actives have a fitted effect of over 60% in size. Also: potency is read from the fitted curve at half-maximal effect. In a few lines: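 In 50mM KPO4, the reaction held 5nM enzyme and KM-level (10uM) Luciferin-H EGE; it ran 60 min at 37C after NADPH regeneration and a 10 min compound preincubation. Luminescence values were scaled to 57uM ketoconazole as complete inhibition.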
Sequence of Cytochrome P450 2C19 (Homo sapiens) (P33261 whole entry, looked up): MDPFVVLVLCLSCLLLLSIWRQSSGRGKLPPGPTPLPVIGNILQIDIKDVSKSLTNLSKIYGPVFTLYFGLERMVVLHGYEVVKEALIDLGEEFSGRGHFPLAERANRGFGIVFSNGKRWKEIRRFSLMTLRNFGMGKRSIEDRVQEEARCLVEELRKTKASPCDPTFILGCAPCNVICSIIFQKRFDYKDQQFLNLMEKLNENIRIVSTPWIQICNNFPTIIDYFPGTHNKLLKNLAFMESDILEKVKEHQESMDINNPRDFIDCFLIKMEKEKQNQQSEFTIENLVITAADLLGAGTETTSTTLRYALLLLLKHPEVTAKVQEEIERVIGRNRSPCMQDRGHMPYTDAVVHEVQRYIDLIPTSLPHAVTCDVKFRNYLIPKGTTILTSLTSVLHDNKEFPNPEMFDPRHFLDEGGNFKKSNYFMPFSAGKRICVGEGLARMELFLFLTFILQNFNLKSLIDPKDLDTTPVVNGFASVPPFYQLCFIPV

Assay [5] addresses Cytochrome P450 2C9 (Homo sapiens) (UniProt P11712). Description: qHTS Assay for Inhibitors and Substrates of Cytochrome P450 2C9 (AID 883). Also: nearly all actives have a fitted effect of over 60% in size. Also: potency is read from the fitted curve at half-maximal effect. In a few lines:
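CYP2C9 deoxyluciferin hydroxylation, 37C, 60 min with NADPH regeneration; 10nM enzyme, 100uM Luciferin-H (KM). Glo detection reagent stopped reaction; luminescence normalized to sulphaphenazole (57uM) full inhibition.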

Assay [6] has as its target Cytochrome P450 2D6 (Homo sapiens) (UniProt P10635). Description: qHTS Assay for Inhibitors and Substrates of Cytochrome P450 2D6 (AID 891). Also: nearly all actives have a fitted effect of over 60% in size. Also: potency is read from the fitted curve at half-maximal effect. In outline:
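Human CYP2D6 (5 nM) with 30 uM Luciferin-ME EGE (at Km) in 100 mM KPO4, compound preincubated 10 min, then NADPH regeneration system for 60 min at room temperature. Luciferin read by luminescence; normalized to 1.43 uM quinidine.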

The nature of assay [7]: qHTS Assay for Identification of Small Molecule Antagonists for NFkB Signaling Pathway (AID 895; active = well fitted inhibition curve with a large enough effect in the signal ratio, with a control signal flat, not every such curve was filed as active; the % refers to the signal ratio; also: potency is read from the fitted curve at half-maximal effect). In outline:
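NFkB-bla ME-180 cervical carcinoma cells with beta-lactamase reporter under NFkB response element; compounds added, then TNF alpha at 10 pM final (EC50), 5 h at 37 C. LiveBLAzer substrate 2 h, room temperature; emission 460/530 nm at 405 nm excitation.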

Values joined by “and” are separate entries in the source; they are usually repeats but may differ in a detail not shown here. Equal entries are not always repeated. Results filed as inconclusive are left out. A call without a number means that no potency is given here. Active and inactive are the calls of the source. Unless noted, calls follow the shape of the dose curve; as a rule, active = well fitted curve in the direction sought with a large enough effect; inconclusive = small, poorly fitted or top-dose-only effect, or another doubt; inactive = no such curve, though single readings can be large; an effect the other way counts as inactive or inconclusive.

Sequence of Cytochrome P450 2C9 (Homo sapiens) (P11712 whole entry, looked up): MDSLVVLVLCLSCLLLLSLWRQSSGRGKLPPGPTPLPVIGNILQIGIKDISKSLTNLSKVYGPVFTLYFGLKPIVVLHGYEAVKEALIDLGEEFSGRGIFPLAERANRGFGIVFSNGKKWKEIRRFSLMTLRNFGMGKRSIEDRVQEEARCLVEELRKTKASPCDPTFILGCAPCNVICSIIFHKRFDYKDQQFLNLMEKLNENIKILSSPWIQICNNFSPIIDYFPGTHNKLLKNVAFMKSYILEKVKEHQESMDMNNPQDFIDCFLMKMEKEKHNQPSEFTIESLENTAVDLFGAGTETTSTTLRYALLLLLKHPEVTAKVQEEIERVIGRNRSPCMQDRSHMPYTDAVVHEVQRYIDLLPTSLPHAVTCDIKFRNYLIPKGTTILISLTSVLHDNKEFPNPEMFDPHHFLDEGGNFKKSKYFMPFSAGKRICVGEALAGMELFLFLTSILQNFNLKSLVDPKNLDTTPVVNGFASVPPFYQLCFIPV
Sequence of Cytochrome P450 2D6 (Homo sapiens) (P10635 whole entry, looked up): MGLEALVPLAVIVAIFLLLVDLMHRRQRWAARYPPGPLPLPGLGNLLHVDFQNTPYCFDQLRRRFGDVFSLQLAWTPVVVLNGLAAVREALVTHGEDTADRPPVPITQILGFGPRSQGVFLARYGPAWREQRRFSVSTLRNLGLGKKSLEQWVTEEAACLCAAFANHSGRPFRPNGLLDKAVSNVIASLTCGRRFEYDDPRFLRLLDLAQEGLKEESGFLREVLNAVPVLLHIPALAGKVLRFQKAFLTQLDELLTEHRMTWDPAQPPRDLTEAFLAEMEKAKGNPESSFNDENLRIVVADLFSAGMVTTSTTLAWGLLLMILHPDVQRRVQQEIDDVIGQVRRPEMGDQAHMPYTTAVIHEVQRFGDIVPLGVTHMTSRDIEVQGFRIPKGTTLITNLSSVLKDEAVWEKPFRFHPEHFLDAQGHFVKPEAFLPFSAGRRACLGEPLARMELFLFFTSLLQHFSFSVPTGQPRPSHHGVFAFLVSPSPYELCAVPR

Take `Nc1ccc(CCN2CCN(c3cccc(C(F)(F)F)c3)CC2)cc1`: the Potency entry in assay [1] is “inactive”. Further, the Potency in assay [2] and in assay [4] was 7.94 µM (active) each time. Also, in assay [3], the molecule was called inactive.
For `CCS(=O)(=O)Nc1cccc(C(=C2CCCCC2)c2cnc[nH]2)c1`, the Potency entry in assay [1] is “inactive”. Besides, the Potency in assay [5] is 631 nM (active); in assay [2], 0.316 µM (active); in assay [6], 7.94 µM (active); in assay [4] it was 0.0079 µM (active). Moreover, in assay [3], the molecule was called inactive.
On to `CCCn1c(=O)c2[nH]c(C3CCCC3)nc2n(CCCOC(=O)c2ccc(S(=O)(=O)F)cc2)c1=O`, for which the Potency result in assay [1] is “inactive”. Moreover, the call in assay [3] was inactive. The Potency in assay [7] was 10 µM (active).
On to `NC(=O)c1cc(N2CC2)c([N+](=O)[O-])cc1[N+](=O)[O-]`, for which the Potency entry in assay [1] and in assay [7] was “inactive” throughout. The result in assay [3] was inactive.
On to `O=[N+]([O-])c1cc(O)c(O)c([N+](=O)[O-])c1`, for which the Potency entry in assay [1], in assay [6], in assay [7] and in assay [4] was “inactive” throughout. The Potency in assay [5] is 10 µM (active) and 794 nM (active).
For `c1ccc2c(N3CCNCC3)cccc2c1`, the Potency result in assay [1] is “inactive”.
`NC(=O)COc1c(F)cc(SCCNS(=O)(=O)c2ccccc2)cc1F`: in assay [1], the Potency entry was “inactive”. In addition, the molecule was classed as inactive in assay [3].
As to `c1ccc2c(c1)[I+]c1ccccc1-2`, the Potency result in assay [1] was “inactive”. Besides, the Potency was 3.16 µM (active) in assay [2]; 3.98 µM (active) and 794 nM (active) in assay [6]; 501 nM (active) and 63.1 nM (active) in assay [4]. The molecule was called inactive in assay [3].
For the molecule `C[N+]1(C)[C@@H]2CC[C@H]1CC(OC(=O)c1c[nH]c3ccccc13)C2` (stereo partly specified), the Potency entry in assay [1] is “inactive”. Moreover, the Potency in assay [2] is 7.94 µM (active). For the same molecule, the outcome in assay [3] was inactive.
Regarding `C[N+]1(C)CCN(c2ccccc2)CC1`, the Potency entry in assay [1] is “inactive”. Further, the result in assay [3] was inactive.
Take `Cc1sc2ccccc2c1CC1=NCCN1`: the Potency result in assay [1] is “inactive”.
Turning to `Cc1[nH]c2ccc(O)cc2c1CCN`, the Potency result in assay [1] and in assay [7] was “inactive” each time. Further, in assay [3], the molecule was called inactive. Further, the Potency in assay [4] was 7.94 µM (active).
`CC(=O)NBr`: the Potency entry in assay [1] is “inactive”.
`COc1ccc2[nH]cc(CCN)c2c1`: the Potency result in assay [1] and in assay [2] was “inactive” each time.
With `NNC(=O)c1ccc(O)cc1`, the Potency entry in assay [1] and in assay [7] was “inactive” each time. In assay [2], the Potency was 5.01 µM (active). Further, in assay [3], the molecule was classed as inactive.
In the case of `CCCN(CCC)C1Cc2cc(OC)c(OC)cc2C1`, the Potency entry in assay [1], in assay [5] and in assay [7] was “inactive” in each case.
Turning to `NC(N)=NOCC[C@H](N)C(=O)O`, in assay [1], the Potency entry is “inactive”.
Still for that read-out and setting: for `C[C@@H]1O[C@H](C[N+](C)(C)C)CS1` the value was “inactive”.
Turning to `NCCCP(=O)(O)O`, in assay [1], the Potency result is “inactive”. The call in assay [3] was inactive.
As for `CCCN(CCC)CCc1c[nH]c2ccc(C(N)=O)cc12`, the Potency result in assay [1], in assay [5] and in assay [7] was “inactive” each time.
Regarding `N#CC(C#N)=Cc1cc(O)c(O)c(O)c1`, in assay [1], the Potency result is “inactive”. The outcome in assay [3] was inactive.
For the molecule `COc1ccc2c(c1)/C(=C/c1cnc[nH]1)C(=O)N2`, the Potency entry in assay [1] is “inactive”. Moreover, in assay [2], the Potency was 0.794 µM (active). For the same molecule, the call in assay [3] was inactive.
As to `O=c1c2ccccc2[se]n1-c1ccccc1`, the Potency is 12.6 µM (active) in assay [1]; 1 µM (active) and 79.4 nM (active) in assay [5]; 3.98 µM (active) and 25.1 µM (active) in assay [2]; 10 µM (active) and 1 µM (active) in assay [6]; 1.58 µM (active) and 126 nM (active) in assay [4]. The molecule was called inactive in assay [3].
With `CC(C)(C)c1cc(C=C(C#N)C#N)cc(C(C)(C)C)c1O`, the Potency result in assay [1] is “inactive”. Further, the Potency is 31.6 nM (active) in assay [5] and 3.16 µM (active) in assay [2]. The molecule was called inactive in assay [3].
For the molecule `Cc1c2ccncc2c(C)c2c1[nH]c1ccccc12`, in assay [1], the Potency result is “inactive”. Further, the Potency in assay [2] is 158 nM (active) and 398 nM (active); in assay [6], 31.6 µM (active) and 6.31 µM (active); in assay [4], 6.31 µM (active) and 3.16 µM (active). Further, the outcome in assay [3] was inactive.
